Assay results: the supplement of paper PMC11732987, “Enantioselective OTUD7B fragment discovery through chemoproteomics screening and high-throughput optimisation” (Communications Chemistry, 2025)

Assays:
Test in all cases: log2 ratio of Biotin-Ahx-Ub-VS probe labelling (fragment/DMSO); higher = less target engagement (more negative = stronger competition), active = hit call of the paper (q ≤ 0.05, log2 ratio ≤ -1)
Conditions in all cases: compound concentration: 200 uM; treatment time: 3 h
[1] = biological target: T1, ALG13 (UniProt Q9NP73)
T1 sequence (whole entry): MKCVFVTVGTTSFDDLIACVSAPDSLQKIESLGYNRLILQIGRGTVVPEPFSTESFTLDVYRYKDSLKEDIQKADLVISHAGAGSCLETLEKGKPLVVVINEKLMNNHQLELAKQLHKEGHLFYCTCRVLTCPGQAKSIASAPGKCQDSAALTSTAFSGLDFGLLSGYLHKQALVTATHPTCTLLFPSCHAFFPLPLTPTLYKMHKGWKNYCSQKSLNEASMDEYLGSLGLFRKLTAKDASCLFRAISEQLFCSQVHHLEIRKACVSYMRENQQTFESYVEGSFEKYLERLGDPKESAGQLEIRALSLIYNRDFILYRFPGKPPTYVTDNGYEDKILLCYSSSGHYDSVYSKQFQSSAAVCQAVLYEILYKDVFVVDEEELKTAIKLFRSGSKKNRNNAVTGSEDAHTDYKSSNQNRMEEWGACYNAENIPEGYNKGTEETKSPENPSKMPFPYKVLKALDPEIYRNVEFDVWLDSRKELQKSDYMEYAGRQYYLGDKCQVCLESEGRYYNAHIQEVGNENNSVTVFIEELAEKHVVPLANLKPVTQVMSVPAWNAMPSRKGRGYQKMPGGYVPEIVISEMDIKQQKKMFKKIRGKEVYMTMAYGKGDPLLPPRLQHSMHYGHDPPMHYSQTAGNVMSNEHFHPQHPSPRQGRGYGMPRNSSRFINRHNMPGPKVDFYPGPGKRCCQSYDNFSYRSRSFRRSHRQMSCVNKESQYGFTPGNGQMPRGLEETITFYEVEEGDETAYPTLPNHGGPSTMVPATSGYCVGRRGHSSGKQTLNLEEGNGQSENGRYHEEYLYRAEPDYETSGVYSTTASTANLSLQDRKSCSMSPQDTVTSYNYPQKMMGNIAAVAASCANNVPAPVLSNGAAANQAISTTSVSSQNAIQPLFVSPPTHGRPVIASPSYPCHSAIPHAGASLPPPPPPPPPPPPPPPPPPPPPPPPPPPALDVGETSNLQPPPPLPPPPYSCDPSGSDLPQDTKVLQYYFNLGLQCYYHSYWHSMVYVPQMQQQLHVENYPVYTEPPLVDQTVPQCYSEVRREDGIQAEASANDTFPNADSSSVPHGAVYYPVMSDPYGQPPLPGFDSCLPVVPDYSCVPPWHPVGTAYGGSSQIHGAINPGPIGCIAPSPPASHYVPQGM
Method in brief: (§1)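 Triplicate samples of HEK293T lysate, 495 µg each, received fragment at 200 µM or vehicle for 3 h, followed by Biotin-Ahx-Ub-VS (0.5 µM final) for 1 h. After NeutrAvidin enrichment of labelled DUBs and LysC/trypsin digestion, peptides were run by diaPASEF LC-MS/MS. The values are average log2 fragment/vehicle ratios from global-median-normalised Spectronaut label-free quantities, tested by unpaired t-test on proteins having ≥2 unique peptides.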

[2] = biological target: ATXN3 (UniProt P54252)
Sequence of ATXN3 (P54252 whole entry): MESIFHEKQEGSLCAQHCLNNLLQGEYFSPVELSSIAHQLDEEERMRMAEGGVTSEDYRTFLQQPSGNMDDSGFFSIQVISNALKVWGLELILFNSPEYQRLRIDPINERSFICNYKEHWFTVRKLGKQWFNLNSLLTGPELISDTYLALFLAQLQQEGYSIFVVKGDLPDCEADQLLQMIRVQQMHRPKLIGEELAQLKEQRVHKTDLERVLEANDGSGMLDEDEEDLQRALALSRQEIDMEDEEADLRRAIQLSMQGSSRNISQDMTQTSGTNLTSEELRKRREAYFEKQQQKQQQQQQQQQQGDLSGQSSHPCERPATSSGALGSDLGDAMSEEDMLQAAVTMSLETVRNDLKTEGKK
Method in brief: as §1

[3] = biological target: T2, BAP1 (UniProt Q92560)
T2 sequence (whole entry): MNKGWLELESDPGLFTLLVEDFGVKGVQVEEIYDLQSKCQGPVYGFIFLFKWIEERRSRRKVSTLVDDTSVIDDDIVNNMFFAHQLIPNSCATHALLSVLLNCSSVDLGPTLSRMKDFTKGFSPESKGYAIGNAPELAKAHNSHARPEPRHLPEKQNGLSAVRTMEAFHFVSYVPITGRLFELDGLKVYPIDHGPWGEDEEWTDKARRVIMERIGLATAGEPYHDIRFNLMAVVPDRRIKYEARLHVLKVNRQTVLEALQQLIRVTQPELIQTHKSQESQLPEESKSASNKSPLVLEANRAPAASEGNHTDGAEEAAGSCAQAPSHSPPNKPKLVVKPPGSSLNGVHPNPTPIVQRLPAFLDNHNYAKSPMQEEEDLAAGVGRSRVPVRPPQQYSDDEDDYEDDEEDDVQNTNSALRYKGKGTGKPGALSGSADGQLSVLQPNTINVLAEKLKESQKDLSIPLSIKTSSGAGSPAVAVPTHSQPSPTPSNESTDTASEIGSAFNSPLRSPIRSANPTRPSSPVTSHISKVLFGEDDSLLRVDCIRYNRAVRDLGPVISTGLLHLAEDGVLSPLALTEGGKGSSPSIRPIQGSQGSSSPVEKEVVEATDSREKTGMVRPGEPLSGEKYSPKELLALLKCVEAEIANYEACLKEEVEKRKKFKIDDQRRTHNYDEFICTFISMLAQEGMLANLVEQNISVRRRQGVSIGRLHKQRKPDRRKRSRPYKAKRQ
Method in brief: as §1

[4] = biological target: EIF3F (UniProt O00303)
Sequence of EIF3F (O00303 whole entry): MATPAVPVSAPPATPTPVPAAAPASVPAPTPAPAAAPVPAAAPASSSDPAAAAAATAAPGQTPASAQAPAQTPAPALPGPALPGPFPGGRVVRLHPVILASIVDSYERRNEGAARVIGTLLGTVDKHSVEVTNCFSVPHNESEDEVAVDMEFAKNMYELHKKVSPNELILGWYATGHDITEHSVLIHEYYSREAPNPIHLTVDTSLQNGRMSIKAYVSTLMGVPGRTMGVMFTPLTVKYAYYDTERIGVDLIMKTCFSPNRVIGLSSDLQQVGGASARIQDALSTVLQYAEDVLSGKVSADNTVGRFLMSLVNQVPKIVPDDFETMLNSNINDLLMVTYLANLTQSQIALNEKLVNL
Method in brief: as §1

[5] = biological target: EIF3H (UniProt O15372)
Sequence of EIF3H (O15372 whole entry): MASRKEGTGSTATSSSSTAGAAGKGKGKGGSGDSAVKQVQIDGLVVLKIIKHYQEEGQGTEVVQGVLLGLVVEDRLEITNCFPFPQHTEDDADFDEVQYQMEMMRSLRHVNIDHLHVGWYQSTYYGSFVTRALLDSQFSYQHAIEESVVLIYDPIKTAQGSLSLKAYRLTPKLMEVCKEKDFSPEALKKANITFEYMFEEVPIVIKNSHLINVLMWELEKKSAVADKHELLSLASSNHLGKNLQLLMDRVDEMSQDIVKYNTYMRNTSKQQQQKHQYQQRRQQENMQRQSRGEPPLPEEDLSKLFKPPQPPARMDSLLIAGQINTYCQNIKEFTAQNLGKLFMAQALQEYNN
Method in brief: as §1

[6] = biological target: T3, FAM105A (UniProt Q9NUU6)
T3 sequence (whole entry): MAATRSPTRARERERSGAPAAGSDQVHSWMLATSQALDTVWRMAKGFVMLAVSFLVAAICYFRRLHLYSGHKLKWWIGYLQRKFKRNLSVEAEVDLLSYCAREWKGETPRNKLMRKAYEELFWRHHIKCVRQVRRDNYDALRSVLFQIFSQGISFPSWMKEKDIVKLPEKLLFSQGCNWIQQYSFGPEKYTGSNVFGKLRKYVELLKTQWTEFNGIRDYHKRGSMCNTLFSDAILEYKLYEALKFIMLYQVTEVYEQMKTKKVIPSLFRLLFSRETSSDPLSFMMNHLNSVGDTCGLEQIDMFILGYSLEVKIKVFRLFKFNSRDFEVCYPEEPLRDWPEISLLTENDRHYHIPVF
Method in brief: as §1

[7] = biological target: OTUB1 (UniProt Q96FW1)
Sequence of OTUB1 (Q96FW1 whole entry): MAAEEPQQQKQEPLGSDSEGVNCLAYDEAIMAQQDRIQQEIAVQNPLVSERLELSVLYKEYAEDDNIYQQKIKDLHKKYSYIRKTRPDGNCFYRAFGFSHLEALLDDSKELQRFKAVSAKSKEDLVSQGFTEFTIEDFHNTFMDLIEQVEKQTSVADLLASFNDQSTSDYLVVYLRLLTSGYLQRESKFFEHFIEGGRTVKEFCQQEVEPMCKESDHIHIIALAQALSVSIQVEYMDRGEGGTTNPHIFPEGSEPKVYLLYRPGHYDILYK
Method in brief: as §1

[8] = biological target: T4, OTUD4 (UniProt Q01804)
T4 sequence (whole entry): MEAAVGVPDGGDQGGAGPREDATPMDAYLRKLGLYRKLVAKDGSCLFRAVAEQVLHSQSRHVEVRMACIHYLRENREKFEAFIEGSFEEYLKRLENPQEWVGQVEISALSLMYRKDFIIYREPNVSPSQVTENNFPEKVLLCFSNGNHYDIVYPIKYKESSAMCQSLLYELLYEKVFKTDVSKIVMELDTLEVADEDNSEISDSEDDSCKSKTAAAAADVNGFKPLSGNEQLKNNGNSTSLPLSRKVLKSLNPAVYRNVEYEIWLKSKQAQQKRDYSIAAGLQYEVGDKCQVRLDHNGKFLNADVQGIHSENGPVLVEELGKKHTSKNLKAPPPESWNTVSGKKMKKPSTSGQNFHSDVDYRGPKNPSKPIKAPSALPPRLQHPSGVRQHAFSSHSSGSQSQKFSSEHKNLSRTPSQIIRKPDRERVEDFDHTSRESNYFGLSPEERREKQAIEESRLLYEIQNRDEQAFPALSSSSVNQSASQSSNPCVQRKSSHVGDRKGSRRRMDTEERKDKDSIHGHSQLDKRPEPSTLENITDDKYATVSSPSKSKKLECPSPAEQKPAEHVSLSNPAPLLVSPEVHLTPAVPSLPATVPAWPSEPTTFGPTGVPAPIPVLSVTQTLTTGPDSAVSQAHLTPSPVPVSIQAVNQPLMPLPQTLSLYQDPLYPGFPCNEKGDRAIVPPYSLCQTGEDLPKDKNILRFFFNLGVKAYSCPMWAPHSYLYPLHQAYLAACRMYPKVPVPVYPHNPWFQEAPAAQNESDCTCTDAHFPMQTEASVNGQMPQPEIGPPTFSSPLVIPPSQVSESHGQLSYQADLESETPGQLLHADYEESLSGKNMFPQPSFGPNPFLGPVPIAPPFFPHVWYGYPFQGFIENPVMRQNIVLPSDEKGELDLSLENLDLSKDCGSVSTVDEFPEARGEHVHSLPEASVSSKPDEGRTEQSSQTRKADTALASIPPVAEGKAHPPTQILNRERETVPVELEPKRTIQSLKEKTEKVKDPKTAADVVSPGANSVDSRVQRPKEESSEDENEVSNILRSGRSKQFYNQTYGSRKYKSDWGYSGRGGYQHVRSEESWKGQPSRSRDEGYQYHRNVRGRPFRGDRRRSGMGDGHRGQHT
Method in brief: as §1

[9] = biological target: T5, OTUD5 (UniProt Q96G74)
T5 sequence (whole entry): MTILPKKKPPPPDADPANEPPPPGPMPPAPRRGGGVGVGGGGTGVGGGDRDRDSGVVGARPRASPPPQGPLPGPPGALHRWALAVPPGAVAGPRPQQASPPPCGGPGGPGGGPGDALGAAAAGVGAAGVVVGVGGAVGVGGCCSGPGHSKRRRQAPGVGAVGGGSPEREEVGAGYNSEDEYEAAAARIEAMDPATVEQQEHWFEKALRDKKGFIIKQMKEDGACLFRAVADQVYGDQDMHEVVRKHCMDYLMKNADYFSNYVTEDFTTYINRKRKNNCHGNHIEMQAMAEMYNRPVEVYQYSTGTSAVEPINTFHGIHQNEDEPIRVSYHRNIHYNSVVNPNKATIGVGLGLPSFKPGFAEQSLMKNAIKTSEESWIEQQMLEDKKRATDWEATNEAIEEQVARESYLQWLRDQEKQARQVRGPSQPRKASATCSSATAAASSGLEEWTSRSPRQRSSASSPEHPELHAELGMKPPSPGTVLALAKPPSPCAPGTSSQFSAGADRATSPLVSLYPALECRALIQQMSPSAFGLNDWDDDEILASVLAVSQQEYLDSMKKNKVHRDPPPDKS
Method in brief: as §1

Measured: log2 ratio of Biotin-Ahx-Ub-VS probe labelling

O=C(CCl)N1CCCCC12CCOCC2
active: [3] -1.05
inactive: [1] 0.112 | [2] -0.355 | [4] -0.323 | [5] -0.162 | [6] 0.208 | [7] -0.126 | [8] -0.484 | [9] -0.461
